Only some compounds are listed: those with a hit (about 14% of all), similar ones and a draw of the others.
4-MU autofl – qHTS Assay for Spectroscopic Profiling in 4-MU Spectral Region; compound autofluorescence, 340/450 nm, 4-MU equivalents; stronger effect = higher value; max dye-equivalent concentration, M; actives 11% (n = 59,000); AID 589, 2007; in the data active = max dye-equivalent concentration above about 10 nM; inconclusive = mostly about 1.1 nM to 9.6 nM
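Compounds in 100 mM Tris, pH 8.0, incubated 15 min at room temperature, then fluorescence read at 340 nm excitation/450 nm emission. Signal converted to 4-MU dye-equivalent concentration using an on-plate six-point 4-MU standard curve.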
AID923 – qHTS Assay for Allosteric/Competitive Inhibitors of Caspase-1: Spectroscopic Profiling in AFC Spectral Region | compound fluorescence, AFC spectral region (405/520 nm) | Potency, µM (doses to about 57.5 µM), usual class: activators | actives 1.1% (n = 75,000) | AID 923, 2007
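Compound autofluorescence profiled at 405 nm ex/520 nm em during kinetic caspase 1 run (50 nM enzyme, 5 uM Ac-WEHD-AFC, HEPES pH 7.5, 10 mM DTT). Titration up to 57 uM; baseline from regression intercept, normalized to AFC standard curve.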
HSD17B inh – qHTS Assay for Inhibitors of HSD17B4, hydroxysteroid (17-beta) dehydrogenase 4 | 3-hydroxyacyl-CoA dehydrogenase type-2 (Homo sapiens), Q99714 | recombinant HSD17B10, NADH fluorescence kinetic | Potency, µM (doses to about 57.1 µM), most hits filed as inhibitors | actives 7.6% (n = 75,000) | AID 893, 2007;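 note: the protocol describes HADH2 (HSD17B10) and not the HSD17B4 of the title; nearly all actives have a fitted effect of over 70% in size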
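Enzyme plus compound, 15 min room temperature; substrate mix added (NAD+ 1 mM, beta-hydroxybutyryl-CoA 90 uM final); plates read kinetically for NADH fluorescence. HADH2 was His-tagged, E. coli-derived, 20 nM.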
A350 fluor – qHTS Assay for Spectroscopic Profiling in A350 Spectral Region | Compound autofluorescence, 340/450 nm, Alexa 350 dye-equivalents; stronger effect = higher value | max dye-equivalent concentration, M | actives 11% (n = 59,000); in the data active = max dye-equivalent concentration above about 10 nM; inconclusive = mostly about 1.1 nM to 9.6 nM
HADH2 inh – qHTS Assay for Inhibitors of HADH2 (Hydroxyacyl-Coenzyme A Dehydrogenase, Type II). recombinant HADH2, NADH fluorescence, beta-hydroxybutyryl-CoA. 3-hydroxyacyl-CoA dehydrogenase type-2 (Homo sapiens), Q99714. actives 3.4% (n = 73,000). AID 886, 2007. Potency, µM (highest dose often 57.1 µM), actives largely listed as inhibitors; note: nearly all actives have a fitted effect of over 60% in size
Target sequence (Q99714 whole entry, looked up, one chain of several): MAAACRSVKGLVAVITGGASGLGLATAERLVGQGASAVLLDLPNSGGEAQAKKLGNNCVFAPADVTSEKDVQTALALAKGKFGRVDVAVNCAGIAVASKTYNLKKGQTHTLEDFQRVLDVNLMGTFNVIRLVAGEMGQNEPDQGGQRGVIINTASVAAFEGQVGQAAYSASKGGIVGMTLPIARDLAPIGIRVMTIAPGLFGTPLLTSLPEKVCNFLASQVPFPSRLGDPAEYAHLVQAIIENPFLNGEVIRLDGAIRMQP
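His-tagged recombinant enzyme from E. coli, 20 nM, preincubated 15 min RT with compound; reaction started with 1 mM NAD+ and 90 uM beta-hydroxybutyryl-CoA in 100 mM Tris-HCl pH 9.0. NADH fluorescence (ex 360/em 450) read over 4 min; last-minus-first difference.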
CRE-bla Fsk – Cell signaling CRE-BLA (Fsk stim); Potency, µM (top dose mostly 38.2 µM), most hits filed as activators; CHO CRE-bla reporter (cAMP response element driving beta-lactamase), forskolin EC10, beta-lactamase ratio; actives 2.5% (n = 71,000); active = well fitted activation curve with a large enough effect in the signal ratio, with a control signal flat, not every such curve was filed as active; inconclusive = small, poorly fitted or top-dose-only effect, or effect the other way, or a change in a side signal; the % refers to the signal ratio
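Titrated compounds plus EC10 NKH 477 on CHO CRE-bla cells, 3 h, 37 °C. CCF4, 2 h RT. Ratio 460/530 nm → AC50.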
Numbers stand for hits; ! = a repeat was not active; [ ] = another dose, or the depositor's remark. Unless noted, calls come from the whole dose curve; as a rule, active = well fitted curve in the direction sought with a large enough effect; inconclusive = small, poorly fitted or top-dose-only effect, or another doubt; inactive = no such curve, though single readings can be large; an effect the other way counts as inactive or inconclusive.

`CCN1C[C@@]2(COC)[C@H](O)C[C@H](OC)[C@@]34[C@@H]5C[C@@]6(O)[C@H](OC(=O)c7ccccc7)[C@H]5[C@@](OC(C)=O)([C@H]([C@@H](OC)[C@H]23)[C@H]14)[C@H](O)[C@@H]6OC` gave 4-MU autofl inactive, A350 fluor inactive, HADH2 inh inactive and CRE-bla Fsk inactive.
NCCc1ccc(O)cc1 was read as 4-MU autofl 5.9e-08M!, AID923 inactive, HSD17B inh inactive, A350 fluor 7.1e-08M!, HADH2 inh inactive and CRE-bla Fsk inconclusive.
Cc1ccccc1-n1c(O)c(C=Nc2ccc(N(C)C)cc2)c(=O)[nH]c1=O was read as AID923 inactive, HSD17B inh inactive, HADH2 inh 5µM and CRE-bla Fsk inconclusive.
For CCCCCCCCCc1ccc(O)cc1 the results were AID923 inactive, HSD17B inh inconclusive, HADH2 inh inconclusive and CRE-bla Fsk 5µM.
Screening O=[N+]([O-])O[C@H]1CO[C@H]2[C@H]1OC[C@@H]2O[N+](=O)[O-] returned 4-MU autofl 3e-08M, AID923 inactive, HSD17B inh inactive, A350 fluor 3.1e-08M, HADH2 inh inactive and CRE-bla Fsk inactive.
C=CCn1c(O)c(C=NCCN(C)C)c(=O)[nH]c1=O was read as 4-MU autofl 6.6e-07M and A350 fluor 6.2e-07M.
`O=C(O)Cc1ccc([N+](=O)[O-])cc1[N+](=O)[O-]` gave 4-MU autofl inactive, AID923 inactive[11.5 µM], HSD17B inh inactive[11.4 µM], A350 fluor inactive, HADH2 inh inactive[11.4 µM] and CRE-bla Fsk inactive[7.6 µM].
For COC[C@H]1OC(=O)c2coc3c2[C@@]1(C)C1=C(C3=O)[C@H]2CCC(=O)[C@@]2(C)C[C@H]1OC(C)=O the results were AID923 inactive, HSD17B inh inconclusive, HADH2 inh inconclusive and CRE-bla Fsk inconclusive.
N[C@H](Cc1ccccc1)c1nn[nH]n1 was read as 4-MU autofl inactive, AID923 inactive[11.5 µM], HSD17B inh inactive[11.4 µM], A350 fluor inactive, HADH2 inh inactive[11.4 µM] and CRE-bla Fsk inactive[7.6 µM].
COC(=O)NC(=S)Nc1ccccc1NC(=S)NC(=O)OC was read as AID923 inactive, HSD17B inh inconclusive, HADH2 inh 1.6µM and CRE-bla Fsk inactive.
c1ccc(OP(Oc2ccccc2)Oc2ccccc2)cc1 was read as AID923 inactive, HSD17B inh inactive, HADH2 inh inactive and CRE-bla Fsk inactive.
`NNC(=O)c1ccc(O)cc1` gave 4-MU autofl inactive, AID923 inactive, HSD17B inh inactive, A350 fluor inactive, HADH2 inh inactive and CRE-bla Fsk inactive.
`O=c1[nH]c(=O)n(Cc2ccccc2)c(O)c1C=NCCN1CCNCC1` gave 4-MU autofl inactive and A350 fluor inactive.
CCc1ccc(CCN2CCCCC2)nc1 was read as 4-MU autofl inactive, AID923 inactive[11.5 µM], HSD17B inh inactive[11.4 µM], A350 fluor inactive, HADH2 inh inactive[11.4 µM] and CRE-bla Fsk inactive[7.6 µM].
Screening O=c1[nH]c(=O)n(CCC2=CCCCC2)c(O)c1C=NCCN1CCNCC1 returned 4-MU autofl 9.2e-08M, AID923 inactive, HSD17B inh inactive, A350 fluor 1e-07M, HADH2 inh inactive and CRE-bla Fsk inconclusive.
O=C(O)c1cc(N=Nc2ccc([As](=O)(O)O)cc2)ccc1O was read as 4-MU autofl inactive, AID923 inactive[11.5 µM], HSD17B inh inactive[11.4 µM], A350 fluor inactive, HADH2 inh inactive[11.4 µM] and CRE-bla Fsk inactive[7.6 µM].
`CN(C)[C@@H]1C(=O)C(C(N)=O)=C(O)[C@]2(O)C(=O)C3=C(O)c4c(O)cccc4[C@@](C)(O)[C@H]3[C@H](O)[C@@H]12` gave 4-MU autofl 3e-08M, AID923 inactive, HSD17B inh 13µM, A350 fluor 2.9e-08M, HADH2 inh 6.3µM and CRE-bla Fsk inactive.
CC[C@@]12CCCN3CC[C@@]4(c5ccc(OC)c(O)c5N(C(C)=O)[C@H]4CC1)[C@H]32 was read as 4-MU autofl inactive, A350 fluor inactive, HADH2 inh inactive and CRE-bla Fsk inactive.
Oc1cc(Cl)c(Cl)c(Cl)c1Cl was read as AID923 inactive, HSD17B inh inactive, HADH2 inh 32µM and CRE-bla Fsk inconclusive.
`CNCCc1c[nH]c2ccccc12` gave 4-MU autofl 4.5e-08M and A350 fluor 5.6e-08M.
Screening O=[N+]([O-])OC1CO[C@H]2C(O[N+](=O)[O-])COC12 (stereo partly drawn) returned AID923 inactive and HSD17B inh inactive.
Screening CCN(CC)c1ccc(N=Cc2c(O)n(CCC3=CCCCC3)c(=O)[nH]c2=O)cc1 returned 4-MU autofl inactive, AID923 inactive, HSD17B inh inactive, A350 fluor inactive, HADH2 inh inactive and CRE-bla Fsk inconclusive.
C=CCn1c(O)c(C=Nc2ccc(N(CC)CC)cc2)c(=O)[nH]c1=O was read as 4-MU autofl 1.1e-07M and A350 fluor 8.9e-08M.
`O=S(=O)(Cl)c1ccccc1` gave AID923 inactive, HSD17B inh 32µM, HADH2 inh inactive and CRE-bla Fsk inactive.
For CC(C)N[C@@H](C)Cc1ccc(I)cc1 the results were 4-MU autofl 1.7e-08M, AID923 inactive, HSD17B inh inactive, A350 fluor 1.5e-08M, HADH2 inh inactive and CRE-bla Fsk inactive.
For O=C(O)C[O][Sb][O]CC(=O)O the results were 4-MU autofl inactive, AID923 inactive[11.5 µM], HSD17B inh inactive[11.4 µM], A350 fluor inactive, HADH2 inh inactive[11.4 µM] and CRE-bla Fsk inactive[7.6 µM].
`CSC([N-]/N=C/c1cccc(C)n1)=[S]=[Cu].CS[C@H]([S-])[N-]/N=C/c1cccc(C)n1` gave 4-MU autofl inactive, AID923 inactive[11.5 µM], HSD17B inh inconclusive, A350 fluor inactive, HADH2 inh inactive[11.4 µM] and CRE-bla Fsk inconclusive.
Screening Oc1cccc(Cl)c1 returned AID923 inactive, HSD17B inh inactive, HADH2 inh inactive and CRE-bla Fsk inactive.
CSSC was read as AID923 inactive, HSD17B inh inactive, HADH2 inh inactive and CRE-bla Fsk inactive.
For COC(=O)[C@H](N)CCCN=C(N)N[N+](=O)[O-] the results were 4-MU autofl inactive, AID923 inactive, HSD17B inh inactive, A350 fluor inactive, HADH2 inh inactive and CRE-bla Fsk inactive.
For CCn1c(N)c(C(=O)NC)sc1=S the results were 4-MU autofl inactive, AID923 inactive, HSD17B inh 13µM, A350 fluor inactive, HADH2 inh 0.5µM and CRE-bla Fsk inactive.
`CCOC(=O)c1ncn2c1CN(C)C(=O)c1cc(N=[N+]=[N-])ccc1-2` gave AID923 inactive, HSD17B inh inactive and HADH2 inh inactive.
